The campaign covered roughly 310,000 compounds. About 14,000 (4.5%) showed an effect of 50% or more. The effect is printed as a negative number. This excerpt belongs to a sample that is enriched for strong results.
biological target: human ether-à-go-go-related gene (hERG) potassium channel (human, UniProt Q12809); assay: primary screen, population patch clamp on CHO cells stably expressing hERG; higher = less effect of the substance
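Note: peak tail current of the secondary pulse compared with the same well before compound.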

Sequence of human ether-à-go-go-related gene (hERG) potassium channel (Q12809 whole entry, looked up): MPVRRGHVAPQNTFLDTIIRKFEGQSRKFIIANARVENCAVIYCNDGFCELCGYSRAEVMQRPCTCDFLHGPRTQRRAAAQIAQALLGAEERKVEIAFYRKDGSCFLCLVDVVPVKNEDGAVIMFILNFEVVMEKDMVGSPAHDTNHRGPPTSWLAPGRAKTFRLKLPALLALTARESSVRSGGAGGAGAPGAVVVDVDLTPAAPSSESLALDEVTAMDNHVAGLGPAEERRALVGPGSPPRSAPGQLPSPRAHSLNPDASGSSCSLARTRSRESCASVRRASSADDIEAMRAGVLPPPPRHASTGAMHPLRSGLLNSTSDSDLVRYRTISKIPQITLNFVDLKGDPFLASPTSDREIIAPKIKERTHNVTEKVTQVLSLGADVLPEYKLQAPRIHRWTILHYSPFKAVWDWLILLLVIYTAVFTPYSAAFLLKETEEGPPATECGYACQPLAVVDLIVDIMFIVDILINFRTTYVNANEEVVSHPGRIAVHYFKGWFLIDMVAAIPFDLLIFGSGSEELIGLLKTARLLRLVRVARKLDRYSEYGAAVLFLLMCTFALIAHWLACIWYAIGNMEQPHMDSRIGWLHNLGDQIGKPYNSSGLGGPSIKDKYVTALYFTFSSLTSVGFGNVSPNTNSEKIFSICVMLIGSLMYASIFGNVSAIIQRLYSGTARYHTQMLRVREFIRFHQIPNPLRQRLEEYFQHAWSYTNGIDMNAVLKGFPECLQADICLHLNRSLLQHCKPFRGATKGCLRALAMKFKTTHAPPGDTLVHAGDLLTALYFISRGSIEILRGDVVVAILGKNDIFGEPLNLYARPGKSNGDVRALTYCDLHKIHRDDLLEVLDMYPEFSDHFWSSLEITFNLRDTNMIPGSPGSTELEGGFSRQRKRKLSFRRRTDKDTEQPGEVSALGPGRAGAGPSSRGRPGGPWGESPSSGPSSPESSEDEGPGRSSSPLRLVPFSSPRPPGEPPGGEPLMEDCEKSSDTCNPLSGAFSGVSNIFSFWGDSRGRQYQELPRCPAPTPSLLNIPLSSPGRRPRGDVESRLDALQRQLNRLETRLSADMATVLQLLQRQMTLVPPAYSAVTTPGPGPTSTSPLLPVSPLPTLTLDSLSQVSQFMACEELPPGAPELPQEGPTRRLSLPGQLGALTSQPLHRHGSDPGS

Row | SMILES | hERG current change (%, negative = inhibition) at 10uM [%]
1 | FC(F)(F)c1ccccc1N1CC1c1ccncc1 (stereo not drawn) | 13.3
2 | Cc1ccc2c(c1)N(CC(=O)N1CCCCC1)C(=O)C(C)O2 (stereo not drawn) | 11.9
3 | C=CCn1c2ccccc2c2nnc(SC(CC)C(=O)Nc3nc(C)c(C(=O)OCC)s3)nc21 (stereo not drawn) | -43.9
4 | COc1ccc(NC(=O)c2ccc(COCC(F)(F)C(F)F)cc2)cc1OC | 7.39
5 | COc1ccccc1CNS(=O)(=O)c1ccc2c(c1)NC(=O)CS2 | -1.59
6 | Cc1c(N/C=C/C(=O)C(F)(F)F)c(=O)n(-c2ccccc2)n1C | 20.2
7 | CN1CCN(CC/C=C2\c3ccccc3Sc3ccc(S(=O)(=O)N(C)C)cc32)CC1 | -58
8 | COCc1[nH]nc2c1C(c1cccc(OC)c1)C(C#N)=C(N)O2 (stereo not drawn) | -7.26
9 | CC(Sc1nnc(N)s1)C(=O)NCc1ccc2c(c1)OCO2 (stereo not drawn) | 0.709
10 | COc1ccc2ccccc2c1C1CC(=O)N2CN(C)CSC2=C1C#N (stereo not drawn) | 12.7
11 | COc1ccc(Cl)cc1NC(=O)c1noc(C)c1[N+](=O)[O-] | -29.5
12 | O=C(c1cccs1)N(CC1CCCO1)c1nc(-c2ccccc2)cs1 (stereo not drawn) | 2.57
13 | O=C1COc2ccc3ccccc3c21 | -4.35
14 | O=C(NCc1ccccc1)c1ccc(Cl)cc1 | 2.26
15 | CCOCCCNC(=O)C(NC(=O)c1ccccc1O)c1ccccc1 (stereo not drawn) | 7.92
16 | CCn1c(SCc2cccc(F)c2)nnc1-c1ccncc1 | -8.82
17 | COCCn1c(CN2CCN(C(=O)c3ccco3)CC2)nc2c1c(=O)n(C)c(=O)n2C | -9.04
18 | CC1(C)C=Cc2cc3ccc(=O)oc3cc2O1 | 3.51
19 | O=C(Cc1ccccn1)c1ccc(O)cc1O | 21.5
20 | CN(C)S(=O)(=O)c1ccc2c(c1)Cc1cc(S(=O)(=O)N(C)C)ccc1-2 | 20.1
21 | COc1ccc(CN2CCC(C(=O)c3cccc(Cl)c3)CC2)cc1 | -78.7
22 | CC(=O)Nc1ccc(SC[C@H](Cc2ccccc2)N2CCN(CC(C)C)CCC2=O)cc1 | -44.2

Row | SMILES | hERG current change (%, negative = inhibition) at 10uM [%]
23 | CCc1ccc(NC(=O)Nn2cnnc2)cc1 | 23.7
24 | CCCCNC(=O)CNC(=S)N(CCCN1CCOCC1)Cc1cccs1 | -27.4
25 | O=C(O)c1ccc(-c2sc(Nc3ccccc3)n[n+]2-c2ccc(F)cc2)cc1.[Cl-] | 2.83
26 | COc1ccc(NC(=O)CN(C)C2CCCCC2)cc1Cl | -55
27 | CCOc1ccc(N(CC(=O)NCCCOC)S(C)(=O)=O)cc1 | 4.53
28 | O=C(c1cc(COc2ccc(F)cc2Cl)on1)N1CCN(C2CCCC2)CC1 | -61.4
29 | O=C(NCCCN1CCOCC1)c1sc2cc([N+](=O)[O-])ccc2c1Cl | -54
30 | Cc1ccc(NC(=O)[C@H](Cc2c[nH]c3ccccc23)NC(=O)[C@@H]2Cc3ccccc3CN2)c(C)c1 | -30.1
31 | O=C(CCl)NCCN1C(=O)S/C(=C\c2cccnc2)C1=O | 26.1
32 | COc1ccc(CCNC(=O)c2cn3ccc(C)cc3n2)cc1OC | 1.66
33 | Cn1c(O)c(N=Nc2nc(-c3ccccc3)cs2)c2ccccc21 | -6.78
34 | O=C(NCCCN1CCCCCC1)c1cc2c(=O)oc3ccccc3c2s1 | -60.5
35 | C/C(Cl)=C/Cn1c(SC(C)C)nc2c1c(=O)[nH]c(=O)n2C | -6.63
36 | CC(C)C(C(=O)NCC1CCCO1)N(Cc1ccccc1)C(=O)CNS(=O)(=O)c1ccccc1 (stereo not drawn) | 18.4
37 | COc1ccc(C2=NS(=O)(=O)N(C)C(C(=O)Nc3ccc(C)cc3)=C2)cc1 | -2.89
38 | Cc1cc(N/N=C/c2ccccc2F)c2ccccc2n1 | 9.06
39 | CC(=O)c1cccc(CN2CCN(Cc3ccc(F)cc3)C(CCO)C2)c1 (stereo not drawn) | -32.9
40 | CN(CCC#N)CC(=O)Nc1ccc(S(N)(=O)=O)cc1 | 13.3
41 | CN(CC(=O)NC1CCN(Cc2ccccc2)CC1)S(=O)(=O)c1ccc(Br)s1 | -18
42 | Cc1ccc(CSCC(=O)N2CCN(c3ccccc3)CC2)cc1 | -9.06
43 | CC(=O)c1ccc(OCCOc2ccc(C#N)cc2)cc1 | -49.4
44 | O=C(CCCN1C(=O)/C(=C/c2cccs2)SC1=S)Nc1cc([N+](=O)[O-])ccc1O | 21.1

Row | SMILES | hERG current change (%, negative = inhibition) at 10uM [%]
45 | CCOC(=O)C1CCN(C(=O)c2ccccc2CCc2ccccc2)CC1 | -8.95
46 | COC(=O)C1=C(c2ccccc2)C[C@@H]2CC[C@H]1N2C(=O)N1CCCCC1 | -4.4
47 | COCCn1c(SCC(=O)Nc2cccc(S(N)(=O)=O)c2)nc2cc(Cl)ccc2c1=O | -38.8
48 | Cc1ccc(CCN2CC(C(=O)N3CCN(c4ccc(F)cc4)CC3)CC2=O)cc1 (stereo not drawn) | -57.4
49 | Cc1c(Cl)cccc1NC(=S)N(Cc1ccco1)C(C)c1ccccn1 (stereo not drawn) | -11
50 | O=C(NCC(=O)N1CCN(c2ccccc2)CC1)c1ccc(Br)o1 | -39.9
51 | Clc1cncc(Cl)c1N/N=C/c1ccccc1 | -1.37
52 | CC(OC(=O)c1ccc(Cl)c(S(=O)(=O)N2CCOCC2)c1)C(=O)NC1CCCCC1C (stereo not drawn) | -35.9
53 | O=C(Nc1ccc(-c2csc(Nc3cccc(C(F)(F)F)c3)n2)cc1)c1cccc(C(F)(F)F)c1 | 9.98
54 | O=C(C1=C[C@@H](c2csc3ccccc23)C[C@@H](OCCCCO)O1)N1CCN(Cc2ccc3c(c2)OCO3)CC1 | -11
55 | CCC(C(=O)Nc1ccc(C(C)C)cc1)c1ccccc1 (stereo not drawn) | 11.8
56 | CCOc1ccc(OCC(O)CN2CCc3ccccc3C2)cc1.Cl (stereo not drawn) | -66.3
57 | COc1ccc(C(=O)NN(C)c2nc(-c3ccccc3)nnc2C(F)(F)F)cc1 | 7
58 | CCN(CC)P(=O)(Nc1ccc(Br)cc1)c1c(C)nn(CCC#N)c1NC(=O)c1ccc(Cl)cc1 (stereo not drawn) | 7.19
59 | CCN1CCCC1CNCC(=O)Nc1ccc(OC(F)(F)F)cc1.O=C(O)C(=O)O (stereo not drawn) | -70.7
60 | O=C(CN(Cc1ccc(F)cc1)C(=O)CCC(=O)Nc1ccccn1)NCCc1ccccc1 | -15.7
61 | CN1CCc2c(sc(N)c2C(N)=O)C1 | 6.59
62 | O=C(CN1CCN(C(=O)c2ccccc2)CC1)Nc1ccc(Br)cn1 | -74.4
63 | CCOc1ccccc1CN1CCN(CCCc2ccccc2)CC1CCO (stereo not drawn) | -64.9
64 | O=c1nc2n(c3ccc([N+](=O)[O-])cc13)CCCCC2 | -15.4
65 | Nc1c(-c2ccccc2)cnn1-c1ccccc1 | 12
66 | CC(C)Cc1cc(CN2CCC(CO)(Cc3ccccc3)CC2)[nH]n1 | -71.6

Row | SMILES | hERG current change (%, negative = inhibition) at 10uM [%]
67 | COc1ccc(OC)c(S(=O)(=O)NC(N)=NCCc2ccccc2OC)c1 | 9.89
68 | COCCNc1nnc(SCC(=O)Nc2nnc(-c3ccccc3)o2)s1 | 21.8
69 | O=C(CN1CCCCC1)N1N=C(c2cccs2)CC1c1cccs1 (stereo not drawn) | -58.7
70 | Cc1ccc(N2C(=O)CC(Sc3nc(-c4ccccc4)c4cc(Cl)ccc4n3)C2=O)c(C)c1 (stereo not drawn) | 3.36
71 | COc1ccc(OC)c2sc(N(CCN(C)C)C(=O)c3ccc4ccccc4c3)nc12.Cl | -11.3
72 | O=C(c1ccc(S(=O)(=O)NCc2ccco2)cc1)N1CCN(Cc2ccc3c(c2)OCO3)CC1 | -32.5
73 | CCCCN1C(=O)/C(=C/c2ccc(N(C)C)cc2)C(=O)N(Cc2ccco2)C1=O | 7.86
74 | COc1ccc2c(c1)CC(N1CCN(C)CC1)c1cc(OC)ccc1S2.O=C(O)/C=C\C(=O)O (stereo not drawn) | -25.9
75 | Cc1cc(Cl)ccc1NC(=S)NCCCN1CCCC1=O | 7.99
76 | CN(C)c1ccc(N=C/C=C2\N(C)c3ccccc3C2(C)C)cc1 | -82.8
77 | CC(C)N(Cc1ccccc1)C(=O)C1CCCN(c2ncnc3c2nc2n3CCCCC2)C1 (stereo not drawn) | -44.3
78 | CS(=O)(=O)N1CCC(C(=O)c2cccc(Cl)c2)CC1 | -0.907
79 | C/C(=N\NC(=O)C(O)(c1ccccc1)c1ccccc1)c1ccc(C)o1 | -2.62
80 | O=C(Nc1nnc(C2=COCCO2)o1)c1ccc(Br)cc1 | -0.63
81 | Cc1ccc(Cn2c(Sc3nccc(C)n3)nc3c2c(=O)[nH]c(=O)n3C)cc1 | -8.13
82 | CN1CCCN(Cc2nc(-c3ccc(Cl)cc3)no2)CC1 | -72.6
83 | O=C(CSc1ccc([N+](=O)[O-])cc1)Nc1cccc(S(=O)(=O)Nc2ccccc2F)c1 | -74.4
84 | CCC1(c2ccccc2)NC(=O)N(CC(=O)Nc2cc(Cl)ccc2N2CCN(C)CC2)C1=O (stereo not drawn) | -60.8
85 | COc1cccc(-c2sc3ccc(OC)cc3c2C#CCCO)c1 | -7.87
86 | CCn1c(=O)cc(SCC(=O)N2CCN(C)CC2)c2ccccc21 | 6.22
87 | COC(=O)c1ccccc1NC(=S)N(Cc1ccc2c(c1)OCO2)Cc1cc2ccc(C)cc2[nH]c1=O | 15.1

Source: article PMC4336329 (PLoS ONE, 2015)
